Inconclusive results are not listed. Unmarked numbers belong to inactive results. The source made the active and inactive calls. The call rests on the fitted dose curve; in most records, active means well fitted inhibition curve with a large enough effect; inconclusive means small, poorly fitted or top-dose-only effect; inactive means flat fitted curve, though single readings scatter.
Potency means the concentration at half of the fitted maximal effect.

For one test, the system named is CP250. In words: qHTS profiling for inhibitors of Plasmodium falciparum proliferation (AID 504749). Further: nearly all actives have a fitted effect of over 60% in size.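 On activity, negative = inhibition: 0% = DMSO vehicle and full inhibition = artemisinin control.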 Particulars: P. falciparum in erythrocytes, SYBR Green DNA, 72 h; series mostly up to 28.7 µM; activity, negative = inhibition: at the top concentration. Summed up: (§1)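 SYBR Green fluorescence (ex 485 nm, em 535 nm) reports parasite DNA after 72 h compound exposure of infected red cells at 0.3% parasitemia, 2.5% hematocrit; signal normalized to 0.29 uM artemisinin and vehicle wells.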
(In general: In qHTS, concentration-response curves come from the screen itself.)
Consider `C#C[C@]1(O)CC[C@H]2[C@@H]3CCc4cc(OC)ccc4[C@H]3CC[C@@]21C`, for which the “activity, negative = inhibition” value was 2.17%.
On the same count and under the same terms, the result for `CCCCNC(=O)NS(=O)(=O)c1ccc(N)cc1` reads -9.24%.
On the same count and under the same terms, the result for `Nc1ccc(C(=O)NCC(=O)O)cc1` reads -8.07% [at 12.8 µM].
For the molecule `OC1C(O)C(O)C(O)C(O)C1O` (stereo not given), the “activity, negative = inhibition” value is 4.66%.
Regarding `O=S(=O)(O)c1ccc(O)cc1`, the “activity, negative = inhibition” value was 4.55%.
With `COc1cc(C(=O)NCc2ccc(OCCN(C)C)cc2)cc(OC)c1OC`, the “activity, negative = inhibition” value was -0.315% [at 12.8 µM].
For `COc1cc(C)nc(-n2nc(C)cc2OC)n1`, the “activity, negative = inhibition” value is -24.7% [at 12.8 µM].
On the same count and under the same terms, the result for `CC(=O)Oc1ccc(C)cc1` reads 6.49%; that for `CC(=O)NC(=O)c1ccccc1O`, -6.25%.
On the same count and under the same terms, then `FC(F)(F)C(F)(F)C(F)(F)C(F)(F)C(F)(F)C(F)(F)C(F)(F)C(F)(F)Br`, with 8%; and `c1ccc(-c2nc[nH]c2-c2ccccc2)cc1`, with -3.28%; and `CCNC(=O)NCc1cccc(Cl)c1`, with 5.52%.
On the same count and under the same terms, then `O=C(O)Cc1csc(-c2ccc(Cl)cc2)n1`, with 2.18%.
In the case of `Nc1nc(-c2ccccc2)c(Br)c(=O)[nH]1`, the “activity, negative = inhibition” value was 2.7%.
`O=c1[nH]c(=O)n([C@H]2C[C@H](O)[C@@H](CO)O2)cc1F`: the “activity, negative = inhibition” value was 2.71%.
Still for that read-out and setting: the result for `CC(=O)Nc1ncc([N+](=O)[O-])s1` reads 9.72%.
Take `Cc1cccc(C)c1NC(=O)CN1CCCCCC1`: the “activity, negative = inhibition” value is -13.5%.
The same measure, in the same setting: then `CC[C@H](c1ccc(O)cc1)[C@@H](CC)c1ccc(O)cc1`, with -20.2% [at 12.8 µM]; and `Cc1c(-c2ccccc2)oc2c(C(=O)OCCN3CCCCC3)cccc2c1=O`, with -3.88% [at 12.8 µM]; and `CCCCCCCCCCCCCCCCO`, with 5.39%.
Still for that read-out and setting: the result for `Oc1ccccc1C=NCc1ccccc1` reads 5.03%.
The same measure, in the same setting: then `CCN(CC)CCNC(=O)COc1ccc(OC)cc1`, with 4.71%; and `COc1cc(N)c(Cl)cc1C(=O)NC1CCN(Cc2ccccc2)CC1`, with -24.7% [at 12.8 µM].
For `Cc1cc(NS(=O)(=O)c2ccc(N)cc2)nc(C)n1`, the “activity, negative = inhibition” value is 8.11%.
`CC(=O)OC[C@H]1O[C@@H](n2ncc(=O)[nH]c2=O)[C@H](OC(C)=O)[C@@H]1OC(C)=O`: the “activity, negative = inhibition” value is 3.27%.
The same measure, in the same setting: the result for `CCOc1ccccc1OCCN[C@H](C)Cc1ccc(OC)c(S(N)(=O)=O)c1` reads 2.85%; that for `O=C(NCCc1c[nH]c2ccccc12)c1cccnc1`, 3.99%.
Regarding `Cc1ccccc1OCC(O)CO` (stereo not given), the “activity, negative = inhibition” value is 10.4%.
On the same count and under the same terms, then `Cc1cc(C)cc(OCC2CNC(=O)O2)c1` (stereo not given), with 0.405%; and `CCOc1cc(OCC)c(C(=O)CCC(=O)O)cc1OCC`, with -9.24%.
Still for that read-out and setting: the result for `N#CCC(=O)NN` reads -3.42%.
Take `O=C(O)C(Cc1cc(I)c(O)c(I)c1)c1ccccc1` (stereo not given): the “activity, negative = inhibition” value was -1.81%.
`CCCCCCCC/C=C\CCCCCCCCN`: the “activity, negative = inhibition” value is 5.26%.
As to `CC1=C(C(=O)O)N2C(=O)[C@@H](NC(=O)[C@H](N)c3ccccc3)[C@H]2SC1`, the “activity, negative = inhibition” value is 5.02%.
Take `CCN(CC)CCNc1ccc(CO)c2sc3ccccc3c(=O)c12`: the Potency is 1 µM (active).
For `Cl/C(=C\n1cncn1)c1ccc(Cl)cc1Cl`, the “activity, negative = inhibition” value was 8.36%.
Still for that read-out and setting: the result for `CCCCCCCCCCCCCCCC(=O)O` reads 2.1%.
On the same count and under the same terms, then `CC(C)CCCC(C)N` (stereo not given), with 1.1%; and `CCOC(=O)c1ccc(N)cc1`, with 7.29% [at 12.8 µM].
Turning to `Cc1c[nH]c2ccccc12`, the “activity, negative = inhibition” value was 1.64%.

In another test the test system is CP252. The test is described as above. Particulars: P. falciparum in erythrocytes, SYBR Green DNA, 72 h; series mostly up to 28.7 µM; activity, negative = inhibition: at the top concentration. Put shortly:
as §1
Consider `C#C[C@]1(O)CC[C@H]2[C@@H]3CCc4cc(OC)ccc4[C@H]3CC[C@@]21C`, for which the “activity, negative = inhibition” value was -0.895%.
Consider `CCCCNC(=O)NS(=O)(=O)c1ccc(N)cc1`, for which the “activity, negative = inhibition” value is 6.78%.
As to `Nc1ccc(C(=O)NCC(=O)O)cc1`, the “activity, negative = inhibition” value was 3.36% [at 12.8 µM].
The same measure, in the same setting: then `OC1C(O)C(O)C(O)C(O)C1O` (stereo not given), with 1.84%.
Consider `O=S(=O)(O)c1ccc(O)cc1`, for which the “activity, negative = inhibition” value is 12%.
The same measure, in the same setting: then `COc1cc(C(=O)NCc2ccc(OCCN(C)C)cc2)cc(OC)c1OC`, with -9.64% [at 12.8 µM].
On to `COc1cc(C)nc(-n2nc(C)cc2OC)n1`, for which the “activity, negative = inhibition” value was -3.42% [at 12.8 µM].
On the same count and under the same terms, then `CC(=O)Oc1ccc(C)cc1`, with 6.65%; and `CC(=O)NC(=O)c1ccccc1O`, with 0.153%; and `FC(F)(F)C(F)(F)C(F)(F)C(F)(F)C(F)(F)C(F)(F)C(F)(F)C(F)(F)Br`, with 3.4%.
As for `c1ccc(-c2nc[nH]c2-c2ccccc2)cc1`, the “activity, negative = inhibition” value was -3.08%.
Same read-out and setting: the result for `CCNC(=O)NCc1cccc(Cl)c1` reads 4.05%; that for `O=C(O)Cc1csc(-c2ccc(Cl)cc2)n1`, 3.46%.
On the same count and under the same terms, the result for `Nc1nc(-c2ccccc2)c(Br)c(=O)[nH]1` reads 0.31%; that for `O=c1[nH]c(=O)n([C@H]2C[C@H](O)[C@@H](CO)O2)cc1F`, -3.51%.
On the same count and under the same terms, the result for `CC(=O)Nc1ncc([N+](=O)[O-])s1` reads -1.62%; that for `Cc1cccc(C)c1NC(=O)CN1CCCCCC1`, -11.8%.
Turning to `CC[C@H](c1ccc(O)cc1)[C@@H](CC)c1ccc(O)cc1`, the “activity, negative = inhibition” value was -1.92% [at 12.8 µM].
Still for that read-out and setting: the result for `Cc1c(-c2ccccc2)oc2c(C(=O)OCCN3CCCCC3)cccc2c1=O` reads -0.342% [at 12.8 µM].
Still for that read-out and setting: the result for `CCCCCCCCCCCCCCCCO` reads 1.84%.
On the same count and under the same terms, then `Oc1ccccc1C=NCc1ccccc1`, with 4.8%; and `CCN(CC)CCNC(=O)COc1ccc(OC)cc1`, with 1.97%; and `COc1cc(N)c(Cl)cc1C(=O)NC1CCN(Cc2ccccc2)CC1`, with -18.8% [at 12.8 µM].
Turning to `Cc1cc(NS(=O)(=O)c2ccc(N)cc2)nc(C)n1`, the “activity, negative = inhibition” value is 6.71%.
The same measure, in the same setting: then `CC(=O)OC[C@H]1O[C@@H](n2ncc(=O)[nH]c2=O)[C@H](OC(C)=O)[C@@H]1OC(C)=O`, with 0.123%; and `CCOc1ccccc1OCCN[C@H](C)Cc1ccc(OC)c(S(N)(=O)=O)c1`, with -0.487%; and `O=C(NCCc1c[nH]c2ccccc12)c1cccnc1`, with 5.11%.
The same measure, in the same setting: then `Cc1ccccc1OCC(O)CO` (stereo not given), with 2.18%; and `Cc1cc(C)cc(OCC2CNC(=O)O2)c1` (stereo not given), with 10.5%.
Consider `CCOc1cc(OCC)c(C(=O)CCC(=O)O)cc1OCC`, for which the “activity, negative = inhibition” value was 1.55%.
Still for that read-out and setting: then `N#CCC(=O)NN`, with 4.72%; and `O=C(O)C(Cc1cc(I)c(O)c(I)c1)c1ccccc1` (stereo not given), with 6.6%.
The same measure, in the same setting: then `CCCCCCCC/C=C\CCCCCCCCN`, with 2.14%.
On to `CC1=C(C(=O)O)N2C(=O)[C@@H](NC(=O)[C@H](N)c3ccccc3)[C@H]2SC1`, for which the “activity, negative = inhibition” value was 6.77%.
Regarding `CCN(CC)CCNc1ccc(CO)c2sc3ccccc3c(=O)c12`, the Potency was 562 nM (active).
As for `Cl/C(=C\n1cncn1)c1ccc(Cl)cc1Cl`, the “activity, negative = inhibition” value was 3.3%.
The same measure, in the same setting: the result for `CCCCCCCCCCCCCCCC(=O)O` reads 0.0507%; that for `CC(C)CCCC(C)N` (stereo not given), 4.29%.
On the same count and under the same terms, then `CCOC(=O)c1ccc(N)cc1`, with 11% [at 12.8 µM].
As to `Cc1c[nH]c2ccccc12`, the “activity, negative = inhibition” value is 2.53%.
